Screening results from PubChem.
Rows were chosen to be rich in hits. Some 21% of all compounds tested hit in one or more screens of this group.
Pf growth 96h: P. falciparum growth inhibition at 96 hour, primary screen for plastid delayed-death inhibitors; AID 504834; Potency, µM (titrated, usually from 28.7 µM), inactives show at the highest dose activity change, negative = inhibition, usual class: inhibitors; hit rate 6.9% among 320,000; P. falciparum luciferase reporter growth, 96 h; also: potency is read from the fitted curve at half-maximal effect; % is scaled to controls: 0 for no effect and ±100 for the full control effect
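Cell-based qHTS: luciferase-tagged P. falciparum in erythrocytes (2% hematocrit, 0.05% parasitemia final) incubated with compounds for 96 hours, 37 C, 5% CO2; luciferase detection reagent then added and luminescence measured.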
Cycloheximide cs: counter-screen hit for Shiga toxin inhibitors, cycloheximide. hit rate 12% among 300,000. cell reporter, cycloheximide protein synthesis inhibition counterscreen. max response, %; in the data active = max response mostly above about 13%, no sharp cut-off; inactive = mostly below about 14%; also: read at 38.3 µM for the half of the compounds with a filed dose; 0% is about no effect
HCV inh: inhibitors of hepatitis C virus infection. Huh7.5.1 HCVcc-Cre infection, luciferase reporter, 44 h. Potency, µM (top dose mostly 41.8 µM), for inactives: at the top dose activity change, negative = inhibition, most hits filed as inhibitors. hit rate 3.4% among 340,000. AID 651820; also: potency is read from the fitted curve at half-maximal effect; % is scaled to controls: 0 for no effect and ±100 for the full control effect
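Whole-lifecycle infectious HCVcc-Cre system; cells 1,000/well, compound then virus (~0.5 moi) added 4 h after plating, 44 h culture. Luciferase read 15 sec following 15 min substrate incubation, room temp.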
Pf growth 48h: inhibits P. falciparum growth in the first generation, 48 h. P. falciparum luciferase growth in erythrocytes, 48 h. Potency, µM (doses to about 28.7 µM), inactives show top-dose activity change, negative = inhibition, actives largely listed as inhibitors. hit rate 5.9% among 310,000. AID 504832; also: potency is read from the fitted curve at half-maximal effect; % is scaled to controls: 0 for no effect and ±100 for the full control effect
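Here the parasites carry a stable luciferase gene and grow inside erythrocytes in Albumax-based RPMI medium with compound for one erythrocytic cycle. Activity is scored as loss of luminescent signal.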
HCMV antiviral: blocks human cytomegalovirus replication; HFF cells, HCMV-luciferase reporter, 72 h; hits give low values; activity change, negative = inhibition, % at 57.5 µM; hit rate 4.5% among 410,000; AID 1259415; in the data active = activity change below about -60%; inconclusive = no clear call, values can overlap the other calls; inactive = above about -39%; also: % is scaled to controls: 0 for no effect and ±100 for the full control effect
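Steps: HFFs plated, 16 h 37C; compounds added; HCMV-luciferase added to MOI 1 PFU/cell; 72 h 37C; OneGlo reagent, 5 min room temperature; luminescence read, normalized to controls.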
Shiga inhibitor: Shiga toxin inhibition. inhibition, % at 38.7 µM. AID 2315. Vero cells, Shiga toxin protein synthesis inhibition reporter. hit rate 9.2% among 290,000; in the data active = inhibition mostly above about 28%, no sharp cut-off; inactive = mostly below about 43%; also: 0% is about no effect
* = called active by the depositor; [ ] = another dose, or the depositor's remark. Unless noted, calls follow the shape of the dose curve; as a rule, active = well fitted inhibition curve with a large enough effect; inconclusive = small, poorly fitted or top-dose-only effect, or another doubt; inactive = no such curve, though single readings can be large or run the other way.

COc1ccc(C(=O)NC2CCCc3ccccc32)cc1 (stereo not drawn) was read as Pf growth 96h inconclusive, Cycloheximide cs 16.9, HCV inh -9.1%, Pf growth 48h -13.7%, HCMV antiviral -70.4* and Shiga inhibitor 65.8.
`O=C(c1ccc2c(c1)N(Cc1cccc(Cl)c1)C(=O)c1ccccc1S2(=O)=O)N1CCCCCC1` gave HCMV antiviral -65.5*.
For CC(Sc1nnnn1-c1ccc(O)cc1)C(=O)NC1CCCCC1C (stereo not drawn) the results were Pf growth 96h inconclusive, Cycloheximide cs -2.0, Pf growth 48h inconclusive, HCMV antiviral -23.2 and Shiga inhibitor 4.9.
For O=C(NCC(=O)N(Cc1ccccc1)C(C(=O)NC1CCCC1)c1cccnc1)c1ccco1 (stereo not drawn) the results were Pf growth 96h 16.5µM*, Cycloheximide cs -3.8, HCV inh 3.7%, Pf growth 48h 0.7%, HCMV antiviral 10.4 and Shiga inhibitor -4.7.
Screening O=C(O)C1CC=C(Cl)CC1C(=O)NC1CCCCC1 (stereo not drawn) returned Pf growth 96h -17.2%, Cycloheximide cs -1.7, HCV inh 18.1%, Pf growth 48h 2.5% and Shiga inhibitor -4.4.
For O=C(CSc1cn(CCNC(=O)c2cccs2)c2ccccc12)NCc1ccccc1 the results were Pf growth 96h -11.1%, Cycloheximide cs 11.1*, HCV inh 11.2µM*, Pf growth 48h inconclusive, HCMV antiviral -33.3 and Shiga inhibitor 14.7.
CCCCc1ccc(NC(=O)COCC)cc1 was read as Cycloheximide cs 50.3*, HCV inh 18.9%, Pf growth 48h inconclusive, HCMV antiviral -27.9 and Shiga inhibitor 44.4*.
Screening Cc1ccc(NC(=O)CCc2ccccc2)cc1S(=O)(=O)N1CCOCC1 returned HCV inh inconclusive and HCMV antiviral -19.4.
Screening Cc1ccc(S(=O)(=O)N2CCN(Cc3ccco3)CC2)cc1C returned Pf growth 96h 15.8%, Cycloheximide cs 4.1, HCV inh 2.4%, Pf growth 48h -11.9%, HCMV antiviral inconclusive and Shiga inhibitor -13.3.
For Cc1ccc(C(=O)Cn2nnc(-c3cccs3)n2)cc1 the results were Pf growth 96h 92.6%, Cycloheximide cs 31.7*, HCV inh 9.9%, Pf growth 48h 65.1%, HCMV antiviral 14.9 and Shiga inhibitor 79.2*.
CC(C)(C)C(=O)Nc1cccc2[nH]ncc12 was read as Pf growth 96h 18.8%, Cycloheximide cs -1.6, HCV inh -10.8%, Pf growth 48h inactive, HCMV antiviral -33.1 and Shiga inhibitor 12.9.
`O=C(COC(=O)CC1CCCC1)Nc1cc2c(cc1Cl)C(=O)c1ccccc1C2=O` gave Pf growth 96h 176.8%, Cycloheximide cs 31.6*, HCV inh inconclusive, HCMV antiviral 55.1 and Shiga inhibitor 40.9.
For Cc1ccc(NC(=O)c2cnc(N3CCCCC3)c3ccccc23)c(C)c1 the results were HCMV antiviral 50.7.
CN(Cc1ccccc1)C(=O)c1[nH]cnc1C(=O)NCC(=O)OCc1ccccc1 was read as Pf growth 96h 80.4%, Cycloheximide cs -1.3, HCV inh 6.5%, Pf growth 48h 26.8%, HCMV antiviral 56.9 and Shiga inhibitor -2.7.
Screening CC(C)c1ccccc1NC(=O)CCCC(=O)O returned Cycloheximide cs -2.6, HCV inh -4.7%, Pf growth 48h -5.9%, HCMV antiviral -37.4 and Shiga inhibitor -1.8.
Screening CC(C)c1ccc(O)c(NC(=S)NC(=O)c2cccnc2)c1 returned Pf growth 96h 6.6%, Cycloheximide cs 12.9, HCV inh -9.5%, Pf growth 48h inconclusive, HCMV antiviral -15.0 and Shiga inhibitor 28.7.
`O=S(=O)(NCc1ccncc1)c1ccc(S(=O)(=O)NCC2CCCO2)cc1` (stereo not drawn) gave Pf growth 96h inconclusive, Cycloheximide cs -5.2, HCV inh 12.6µM*, Pf growth 48h 3.3%, HCMV antiviral -38.8 and Shiga inhibitor 7.4.
For O=C(O)c1ccc(NC(=S)N2CCCCC2)cc1 the results were Pf growth 96h 2.4%, Cycloheximide cs 9.1, HCV inh 16.4%, Pf growth 48h 35.8%, HCMV antiviral -12.2 and Shiga inhibitor 36.5.
COc1ccc(-n2nnnc2SCC(=O)c2cccc(OC)c2)cc1 was read as Pf growth 96h inconclusive, Cycloheximide cs -1.9, HCV inh 2.7%, Pf growth 48h 8.9%, HCMV antiviral 35.7 and Shiga inhibitor 1.6.
CCC(=O)N1CCc2cc(S(=O)(=O)CCC(=O)NC3CCCCC3)ccc21 was read as Pf growth 96h 2.62µM*, Cycloheximide cs -3.1, HCV inh -18.7%, Pf growth 48h -7.4%, HCMV antiviral -14.6 and Shiga inhibitor 15.9.
`CC1CCN(c2nn3c(=O)c(C(=O)NCc4ccc(Cl)cc4)cnc3s2)CC1` gave HCMV antiviral -4.3.
For Cc1cc(C)nc(NC(=O)c2ccc([N+](=O)[O-])o2)n1 the results were Pf growth 96h 247.1%, Cycloheximide cs 7.5, HCV inh -0.5%, Pf growth 48h -6.4%, HCMV antiviral -35.2 and Shiga inhibitor 13.3.
`Cc1ccc(-c2cc3ccccc3nc2N)cc1` gave Pf growth 96h -1.8%, Cycloheximide cs 17.8*, HCV inh inconclusive, Pf growth 48h -14.3%[0.00184 µM], HCMV antiviral 119.1 and Shiga inhibitor 71.1*.
CC(C)(C)c1cc(CCC(=O)NCc2ccncc2)cc(C(C)(C)C)c1O was read as Pf growth 96h inconclusive, Cycloheximide cs 19.5*, HCV inh inconclusive, Pf growth 48h inconclusive and Shiga inhibitor 24.4.
`Cc1onc(-c2ccccc2Cl)c1C(=O)NC1CCS(=O)(=O)C1` (stereo not drawn) gave Pf growth 96h 11.7µM*, Cycloheximide cs -4.9, HCV inh 13.5%, HCMV antiviral -5.8 and Shiga inhibitor 18.2.
Screening COc1ccc(C(=O)Nc2ncc(C)s2)cc1S(=O)(=O)N1CCOCC1 returned Pf growth 96h -22.4%, HCV inh 0.7%, Pf growth 48h -17.0% and HCMV antiviral -28.4.
`Cc1oc2ncnc(N3CCOCC3)c2c1C(=O)Nc1ccc(Br)cc1F` gave HCMV antiviral 6.6.
For Cn1c(C(=O)NCCCN2CCCCCC2)cc2c(=O)n(C)c3ccccc3c21 the results were Pf growth 96h inconclusive, Cycloheximide cs -2.7, HCV inh -23.7%, Pf growth 48h 3.29µM*, HCMV antiviral 39.9 and Shiga inhibitor 20.3.
For CN(C)C(Cc1ccccc1)C(=O)c1cccs1 (stereo not drawn) the results were Pf growth 96h 12.0%, Cycloheximide cs 13.1*, Pf growth 48h 7.5% and Shiga inhibitor 39.4.
For COc1ccc(CCN(C)C(=O)COc2cccc(-n3cnnn3)c2)cc1OC the results were HCV inh inconclusive and HCMV antiviral -8.2.
